From PubChem BioAssay (NCATS)
Results filed as inconclusive are left out. Entries that show only a call come without a potency. Activity calls are given as the source filed them. The call rests on the fitted dose curve; in most records, active means well fitted inhibition curve with a large enough effect; inconclusive means small, poorly fitted or top-dose-only effect; inactive means flat fitted curve, though single readings scatter. Where a SMILES comes first, the peptide text is derived from it. The star is where a group is joined. AMC = Cc1cc(=O)oc2cc(N*)ccc12; Cbz = O=C(OCc1ccccc1)*

Assay: P-glycoprotein substrates identified in KB-8-5-11 adenocarcinoma cell line, qHTS therapeutic library screen (AID 1346987); further: nearly all actives have a fitted effect of over 65% in size
Settings: KB-8-5-11 (P-gp overexpressing) viability, CellTiter-Glo, 72 h; series mostly up to 44.5 µM
Summary of the method: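 In this qHTS, P-gp-rich KB-8-5-11 cells received library compounds across a concentration range. Viability was quantified by luminescence after 72 h at 37 degree C.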

SMILES: C/C=C1/[C@H](O[C@@H]2O[C@H](CO)[C@@H](O)[C@H](O)[C@H]2O)OC=C(C(=O)OC)[C@H]1CC(=O)OCCc1ccc(O)c(O)c1
- Potency: inactive

SMILES: CC(C)(Oc1ccc(-c2nc3cc(Cl)ccc3s2)cc1)C(=O)O
- Potency: inactive

SMILES: CC(C)(CC(=O)N1CCCC1)NCC(=O)N1C[C@@H](F)C[C@H]1C#N
- Potency: inactive

SMILES: CC(C)=CC[C@H]1O[C@]2(O)C([C@H]3CCC4[C@@]5(C)CC[C@H](O[C@@H]6O[C@H](CO)[C@H](O)[C@H](O[C@@H]7O[C@H](CO)[C@@H](O)[C@H](O)[C@H]7O)[C@H]6O[C@@H]6O[C@@H](C)[C@H](O)[C@@H](O)[C@H]6O)C(C)(C)C5CC[C@@]4(C)[C@]3(C)[C@H]2O)[C@@]1(C)O (some centres undefined)
- activity change, negative = cytotoxicity: 9.26% [at 9.29 µM] (inactive)

SMILES: Cc1ccc(-c2c(-c3nn(C)c4ncnc(N5CC[C@H](N6CCCCC6)C5)c34)cnn2C)cc1
- Potency: inactive

SMILES: COC(=O)C1=CO[C@@H](O[C@@H]2O[C@H](CO)[C@@H](O)[C@H](O)[C@H]2O)[C@H]2[C@@H]1[C@H](O)[C@H](O)[C@]2(C)O
- Potency: inactive

SMILES: CC1=C2CC(=O)C(C)CC/C=C(\C)CC2OC1=O (centres undefined)
- Potency: inactive

SMILES: C=C[C@H]1[C@H](O[C@@H]2O[C@H](CO)[C@@H](O)[C@H](OC(=O)/C=C/c3ccc(O)c(OC)c3)[C@H]2O)OC=C2C(=O)OCC[C@]21O
- Potency: inactive

SMILES: CC12CC(c3ccoc3)OC(=O)C1CCC1(C)C2CCC(O)C1(C)O (centres undefined)
- Potency: inactive

SMILES: CCCC(C(=O)O)c1c(C)nc2ccc(Cl)cc2c1-c1ccccc1 (centres undefined)
- Potency: inactive

SMILES: COc1cc(O)cc2c1C(=O)OC(C)C2 (centres undefined)
- Potency: inactive

SMILES: CC1CC(=O)[C@]2(O)C(C(=O)OCCc3ccc(O)c(O)c3)=CO[C@@H](O[C@@H]3O[C@H](CO)[C@@H](O)[C@H](O)[C@H]3O)[C@H]12 (some centres undefined)
- Potency: inactive

SMILES: O=C(CCc1ccccc1)c1c(O)c([C@@H]2O[C@H](CO)[C@@H](O)[C@H](O)[C@H]2O)c(O)c([C@@H]2O[C@H](CO)[C@@H](O)[C@H](O)[C@H]2O)c1O
- Potency: inactive

SMILES: C=C1CCC2C(C)(C)CC(O)CC2(C)C1CCC(C)CC(=O)O (centres undefined)
- Potency: inactive

SMILES: CC1(C)CC[C@]2(C(=O)O)CC[C@]3(C)C(=CCC4[C@@]5(C)CC[C@H](O)C(C)(C)C5CC[C@]43C)C2C1 (some centres undefined)
- Potency: inactive

SMILES: CC1=CC2=C(C)C(=O)C(C)(O)C(O)C2CO1 (centres undefined)
- Potency: inactive

SMILES: O=C(NC/C=C/CN1CCN(c2cccc(Cl)c2Cl)CC1)c1ccc(-c2ccccn2)cc1
- Potency: inactive

SMILES: CC(C)c1ccc2c(c1)C(O)CC1C(C)(C(=O)O)CCCC21C (centres undefined)
- Potency: inactive

SMILES: O=C(O)c1cc(O[C@@H]2O[C@H](CO)[C@@H](O)[C@H](O)[C@H]2O)ccc1O
- Potency: inactive

SMILES: CC(C)=C1C[C@@]2(C)C(=CC1=O)CC[C@@H](O)[C@@H]2C
- Potency: inactive

SMILES: C[C@@H]1O[C@@H](O[C@H]2[C@H](O[C@H]3[C@H](O[C@H]4CC[C@@]5(C)C(CC[C@]6(C)C5CC=C5[C@@H]7CC(C)(C)C[C@@H](O)[C@]7(C)CC[C@]56C)[C@@]4(C)CO)O[C@H](C(=O)O)[C@@H](O)[C@@H]3O)O[C@H](C(=O)O)[C@H](O)[C@@H]2O)[C@H](O)[C@H](O)[C@H]1O (some centres undefined)
- outcome: inactive [at 9.29 µM]

SMILES: CC(O)/C=C/C1(O)C(C)C(O)C(O[C@@H]2O[C@H](CO)[C@@H](O)[C@H](O)[C@H]2O)CC1(C)C (some centres undefined)
- Potency: inactive

SMILES: C=C1CC2C3(C)C=CC(=O)OC(C)(C)C3CC(OC(C)=O)C2(C)C2C(=O)OC(C)C(=O)C12C (centres undefined)
- Potency: inactive

SMILES: C=C(C(=O)O)C1CC(O)C2(C)CCCC(C)(O)C2C1 (centres undefined)
- Potency: inactive

SMILES: COCC1OC(OC(C)(C)C2CCC3(C)C=C(C4CCC5C4(C)CC(O)C4OC(C(C)(C)O)CCC45C)CCC3O2)C(NC(C)=O)C(O)C1O (centres undefined)
- Potency: inactive

SMILES: CC(C)[C@](O)(c1ccc2cc(OC(F)F)c(OC(F)F)cc2c1)c1cn[nH]n1
- Potency: inactive

SMILES: O=C(O)CCc1cc2ccoc2cc1O[C@@H]1O[C@H](CO)[C@@H](O)[C@H](O)[C@H]1O
- Potency: inactive

SMILES: CC1=C2CC(C)(C)CC2C(O)C2=C(C1)C(=O)OC2O (centres undefined)
- Potency: inactive

SMILES: Cc1c(NC(=O)N2CCOCC2)ccc2c1c1ccccc1n2C(C)C
- Potency: inactive

SMILES: CSCC1OC(n2cnc3c(=O)[nH]cnc32)C(O)C1O (centres undefined)
- Potency: inactive

SMILES: CC1(C(=O)O)CCCC2(C)C3CCC4CC3(CCC12)CC4C(=O)O (centres undefined)
- Potency: inactive

SMILES: COc1ccc(C(=O)CC(=O)O)c2c1C=CC(C)(C)O2
- Potency: inactive

SMILES: CC1(C)CC=C(C#Cc2ccccc2)c2cc(/C=C/c3ccc(C(=O)O)cc3)ccc21
- Potency: inactive

SMILES: CCN(CCN(C)C)C(=O)CNCc1cc(C(N)=O)ccn1
- Potency: inactive

SMILES: N[C@@H](CC(=O)Nc1ccc(Oc2cc(F)c(F)cc2Br)cc1)C(=O)O
- Potency: inactive

SMILES: O=C1C[C@@]2(C(=O)N1)C(=O)N(Cc1ccc(Br)cc1F)C(=O)c1cccn12
- Potency: inactive

SMILES: CC(C)c1ccc2c(c1)[C@H](O)CC1[C@@](C)(C(=O)O)CCC[C@]21C (some centres undefined)
- Potency: inactive

SMILES: COC(=O)C1=CO[C@@H](O[C@@H]2O[C@H](CO)[C@@H](O)[C@H](O)[C@H]2O)[C@H]2[C@@H]1[C@H](O)C[C@]2(C)O
- Potency: inactive

SMILES: CC1=CCC[C@@H]2[C@](CCc3ccoc3)(C(=O)O)[C@H](C)CC[C@@]12C
- Potency: inactive

SMILES: C[C@]1(OC(=O)/C=C/c2ccccc2)C[C@@H](O)[C@]2(O)C=CO[C@@H](O[C@@H]3O[C@H](CO)[C@@H](O)[C@H](O)[C@H]3O)[C@@H]21
- Potency: inactive

SMILES: Cn1nccc1-c1ccccc1Oc1ccc(S(=O)(=O)Nc2nccs2)cc1C#N
- Potency: inactive

SMILES: C/C=C/C=C/C(O)=C1/C(=O)[C@]2(C)C3/C(=C(O)/C=C/C=C/C)C(=O)C4(C)C1[C@]1(C)O[C@@]4(O)[C@@]3(C)O[C@@]12O
- Potency: inactive

SMILES: CC(=O)OC1C(O)/C(C)=C\C2C(OC(=O)c3ccccc3)C(C)CC2(OC(C)=O)C(OC(C)=O)C(C)/C=C/C(C)(C)C1OC(C)=O (centres undefined)
- Potency: inactive

SMILES: Cc1cc(=O)oc2cc(NC(=O)[C@H](CCC(=O)O)NC(=O)[C@H](CC(C)C)NC(=O)[C@H](CC(C)C)NC(=O)OCc3ccccc3)ccc12 (Cbz-Leu-Leu-Glu-{AMC})
- Potency: inactive

SMILES: Cc1nc(-c2cccnc2)sc1C(=O)Nc1ccccc1-c1cn2c(CN3CCOCC3)csc2n1
- Potency: inactive

SMILES: CC1(C)CC[C@]2(C(=O)O[C@@H]3O[C@H](CO)[C@@H](O)[C@H](O)[C@H]3O)CC[C@]3(C)C(=CCC4[C@@]5(C)CC[C@H](O[C@@H]6O[C@H](C(=O)O)[C@@H](O[C@@H]7O[C@H](CO)[C@@H](O)[C@H](O)[C@H]7O)[C@H](O)[C@H]6O[C@@H]6O[C@H](CO)[C@@H](O)[C@H](O)[C@H]6O)C(C)(C)C5CC[C@]43C)C2C1 (some centres undefined)
- outcome: inactive [at 9.29 µM]

SMILES: COc1cccc(C)c1C(=O)O[C@@H]1C[C@H](O[C@H]2[C@H](O)C[C@H](O[C@@H]3CCC[C@H]4[C@H]3C=C[C@@H]3CCCC/C=C/[C@H]5C=C(C(=O)O)[C@@H](C)C[C@@]56OC(=O)C(=C6O)OC(=O)[C@@]34C)O[C@@H]2C)O[C@H](C)[C@H]1O
- outcome: inactive [at 9.29 µM]

SMILES: O=C(O)CCc1cccc(O)c1O[C@@H]1O[C@H](CO)[C@@H](O)[C@H](O)[C@H]1O
- Potency: inactive

SMILES: COc1ccc(C2(O)c3c(ccc4c3OC(C)(CCC=C(C)C)C=C4)NC(=O)C2OC)cc1 (centres undefined)
- Potency: inactive

SMILES: C[C@@H]1C(=O)O[C@H]2[C@H]1CC[C@@]1(C)C(=O)C=C[C@@](C)(O)[C@H]21
- Potency: inactive

SMILES: CC(=O)OC(C)C(C)(O)C(=O)O[C@@H]1CC[C@]2(C)CC(=O)C(=C(C)C)C[C@H]2[C@]1(C)OC(C)=O (some centres undefined)
- Potency: inactive

SMILES: O=C(/C=C/c1ccc(O)cc1)O[C@H]1[C@H](OC2CCCCC2O)O[C@H](CO)[C@@H](O)[C@@H]1O (some centres undefined)
- Potency: inactive

SMILES: CN1CCCC1Cc1c[nH]c2ccc(CCS(=O)(=O)c3ccccc3)cc12 (centres undefined)
- Potency: inactive

SMILES: CC1=COC(OC2OC(CO)C(O)C(O)C2O)C2C(CO)CC(OC(=O)/C=C/c3ccc(O)cc3)C12 (centres undefined)
- Potency: inactive
